According to PubChem BioAssay AID624125 (The Scripps Research Institute Molecular Screening Center, 2012):
Out of some 360,000 compounds screened, about 2,600 (0.72%) were called active. Only a selection was taken, and actives are over-represented in it overall. A number with no mark means an inactive call.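 The calls were made as follows: active = inhibition above its plate's cutoff, the mean inhibition of sample wells plus 3 SD (cut at about 27% in these data); inactive = the rest.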

Molecular target: Muscarinic acetylcholine receptor M4 (Homo sapiens) (UniProt P08173)
Assay: CHRM4 blockers of acetylcholine calcium response – CHO cells, Fluo-8 calcium fluorescence, primary screen (AID 624125);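 also: 0% = acetylcholine EC80 with DMSO and 100% = DMSO without agonist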
Settings: CHO-hM4 cells, ACh EC80, Fluo-8 calcium fluorescence; at 3 µM; active compounds read high

Muscarinic acetylcholine receptor M4 (Homo sapiens), sequence (P08173 whole entry, looked up): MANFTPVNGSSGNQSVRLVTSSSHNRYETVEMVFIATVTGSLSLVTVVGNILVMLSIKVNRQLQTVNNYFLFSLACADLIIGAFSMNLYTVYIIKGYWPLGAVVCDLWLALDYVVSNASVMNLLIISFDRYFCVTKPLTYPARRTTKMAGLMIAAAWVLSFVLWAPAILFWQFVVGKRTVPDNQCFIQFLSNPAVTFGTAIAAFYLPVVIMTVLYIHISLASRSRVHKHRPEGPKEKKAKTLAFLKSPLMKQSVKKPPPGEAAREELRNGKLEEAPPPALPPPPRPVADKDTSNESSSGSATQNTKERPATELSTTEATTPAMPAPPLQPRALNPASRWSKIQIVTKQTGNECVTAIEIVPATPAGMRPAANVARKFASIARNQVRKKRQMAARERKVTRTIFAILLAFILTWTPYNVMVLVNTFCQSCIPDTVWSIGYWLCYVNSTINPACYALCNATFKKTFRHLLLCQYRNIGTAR

Row | Structure (SMILES) | inhibition
1 | O=[N+]([O-])c1cnc2ccc3ccccc3c2c1 | 9.35%
2 | N#CC1=C(N)Oc2c(c(=O)oc3ccccc23)C1c1ccccc1OC(=O)c1cccs1 (stereo not given) | 5.46%
3 | COC(=O)C(O)(c1ccc(NC(=O)c2ccco2)c(OC)c1)C(F)(F)F (stereo not given) | 1.51%
4 | CN1CCN(/N=C/c2c[nH]c3ccccc23)CC1 | -1.55%
5 | CCc1nc2ccccc2c(=O)n1-c1cccc(OC)c1 | -8.12%
6 | CCCC(C)n1[nH]c(=O)c2c1NC(=O)CSC2c1ccc(OC)c(OC)c1 (stereo not given) | -2%
7 | COc1cc(-n2c(=S)[nH]c3ccc(C)cc3c2=O)c(Cl)cc1Cl | 3.21%
8 | CC1CCCCN1Cc1cccnc1 (stereo not given) | 3.46%
9 | CC[N+]1(C)CCCC(OC(=O)C(O)(c2ccccc2)c2ccccc2)C1 (stereo not given) | 98.6% (active)
10 | CCOC(=O)C(O)(c1ccc(N)c(OC)c1)C(F)(F)F (stereo not given) | 1.32%
11 | CN(C)C(=O)Oc1cc(=O)n2c3c(cccc13)CCC2 | -4.4%
12 | O=c1[nH]c2ccccc2n1C1CCN(C(c2ccccc2)c2nnnn2Cc2ccccc2)CC1 (stereo not given) | 27.1% (active)
13 | O=C(Cc1ccccc1)N1CCN(C2CCCCCC2)CC1 | 0.63%
14 | CN(C)CCCN=Cc1c(O)n(Cc2ccco2)c(=O)[nH]c1=O | 2.03%
15 | Cc1ccc(-n2c(O)c(C=NCC3CCCO3)c(=O)[nH]c2=O)c(C)c1 (stereo not given) | -11%
16 | CC(=O)N(C1=NCCCS1)c1ccccc1F | -8.11%
17 | O=c1[nH]c2ccccc2n1C1CCN(C(c2ccnc3ccccc23)c2nnnn2Cc2ccccc2)CC1 (stereo not given) | 22.4%
18 | COc1ccc(N=Cc2c(O)n(C)c(=O)[nH]c2=O)cc1 | 1.06%

Row | Structure (SMILES) | inhibition
19 | Cc1ccc(N(C)C(=O)Oc2cccc3ccc(C)nc23)cc1 | 5.04%
20 | C[C@]12CCCCC1=CC(=O)C1C2CC[C@@]2(C)C1C[C@@H](F)[C@@H]2O (stereo not given in full) | -6.29%
21 | CC1(C)Cc2c(C#N)c(N3CCNCC3)nc(-c3ccco3)c2CS1 | 5.55%
22 | CCOP(=O)(OCC)C(NC(=O)c1ccc(OC)cc1)C(Cl)(Cl)Cl (stereo not given) | 3.05%
23 | CCOP(=O)(OCC)C(NC(=O)c1ccc(C)cc1)C(Cl)(Cl)Cl (stereo not given) | 9.97%
24 | CC1CCCN1CCC(C(N)=O)(c1ccccc1)c1ccccc1 (stereo not given) | 99% (active)
25 | CC(C)c1c(CN(C)C(C)Cc2ccccc2)n(C)n(-c2ccccc2)c1=O (stereo not given) | 66.1% (active)
26 | Cc1nn(Cc2ccccc2Cl)c(Cl)c1C(=O)OC(C(=O)NC(N)=O)C(C)C (stereo not given) | 1.94%
27 | CCOP(=O)(OCC)C(NC(=O)NC)C(N)=O (stereo not given) | 39% (active)
28 | CCCCCCCCCCCCn1ccc(=N)cc1 | 71.3% (active)
29 | CCCC[N+]1(C)C2CC(OC(=O)C(CO)c3ccccc3)CC1C1OC12 (stereo not given) | 90.4% (active)
30 | COc1cccc(CN2CCCC(C(=O)c3ccccc3SC)C2)c1O (stereo not given) | -1.14%
31 | COC(=O)N(c1ccc(OC)cc1)P1(=S)OCCC(C)O1 (stereo not given) | 1.76%
32 | Nc1ccc(C(=O)N/N=C2/CN3CCC2CC3)cc1 | -0.14%
33 | O=C(NCC(c1cccnc1)N1CCN(c2ccccc2)CC1)Oc1ccccc1 (stereo not given) | -1.68%
34 | N#Cc1ccc(Cn2cc(C(=O)c3ccco3)c3ccccc32)cc1 | 0.92%
35 | CSCCC(c1nnnn1C(C)(C)C)N1CCC(n2c(=O)[nH]c3ccccc32)CC1 (stereo not given) | 5.14%
